Screens: PubChem BioAssay, several laboratories
GDH-TPI inh = counter-screen for M. tuberculosis FBA inhibitors: GDH-TPI coupled enzymes. GDH-TPI coupled enzyme counterscreen, NADH absorbance. AID 588335. inhibition, % at 4.8 µM. 1.2% of 360,000 active; in the data active means inhibition above about 30%;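 further: 0% = DMSO wells and 100% = wells lacking the enzyme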
Mtb UGM inh = inhibitors of M. tuberculosis UDP-galactopyranose mutase; P9WIQ1; purified UGM, fluorescence polarization probe displacement; inhibition, % at 10 µM; 0.06% of 320,000 active; AID 504406; in the data active means inhibition above about 10%, passing the limit was not always enough; inconclusive means no clear call, values can overlap the other calls
Rv3671c protease = inhibitors of M. tuberculosis serine protease Rv3671c | inhibition, % at 5.96 µM | 0.048% of 320,000 active | P9WHR9; in the data active means inhibition above about 38%;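 further: extracellular domain of Rv3671c used as enzyme; 0% = enzyme with DMSO and 100% = no enzyme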
Mtb FBA inh = inhibits M. tuberculosis FBA enzyme; P9WQA3; purified M. tuberculosis FBA, fluorescence read-out; inhibition, % at 1 µM; 2.3% of 360,000 active; in the data active means inhibition above about 27%;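 further: 0% = vehicle and 100% = reference inhibitor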
Target sequence (P9WQA3 whole entry, looked up): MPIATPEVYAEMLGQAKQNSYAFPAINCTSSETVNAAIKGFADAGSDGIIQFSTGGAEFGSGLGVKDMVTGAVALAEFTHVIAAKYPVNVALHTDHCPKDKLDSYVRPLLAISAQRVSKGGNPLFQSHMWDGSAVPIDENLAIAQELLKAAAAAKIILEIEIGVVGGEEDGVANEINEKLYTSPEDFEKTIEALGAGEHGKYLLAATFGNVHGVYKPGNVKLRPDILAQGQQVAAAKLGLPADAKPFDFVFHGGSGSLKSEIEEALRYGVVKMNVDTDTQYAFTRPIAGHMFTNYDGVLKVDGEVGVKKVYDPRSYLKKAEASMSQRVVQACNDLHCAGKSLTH
FadD28 FP inh = blocks FadD28 binding to the bisubstrate probe; fluorescence polarization; inhibition, % at 12.5 µM; 0.22% of 360,000 active; in the data active means inhibition above about 8.5%, passing the limit was not always enough; inconclusive means no clear call, values can overlap the other calls
Mtb betalactam = beta-lactam sensitization of Mtb H37Rv | M. tuberculosis H37Rv growth with meropenem, percent inhibition | inhibition, % at 25 µM | 0.27% of 330,000 active; call rule not given here;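 further: growth measured after seven days incubation then overnight dye step; 0% = bacteria only wells and 100% = bacteria with antibiotic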
Numbers without * were called inactive; ? = inconclusive; / = no result given; + = active, no number. The list is not random: actives were taken first. Their share in the collection is about 3.7%.

SMILES	GDH-TPI inh	Mtb UGM inh	Rv3671c protease	Mtb FBA inh	FadD28 FP inh	Mtb betalactam
OC(c1cccc(CN2CCCCC2)c1)c1ncc(-c2cccc(C(F)(F)F)c2)[nH]1 (stereo not drawn)	-2	/	/	-1	-5	/
Cc1nn(-c2ccccc2)c2nc(-c3cccs3)cc(C(=O)NN)c12	9	-1	-33	7	1	-1
CCOc1ccc(Nc2ccc(N)c(S(=O)(=O)O)c2)cc1	16	/	/	-1	22*	/
CNc1nc(-c2ccc3c(c2)CCN3C(=O)c2cccc(F)c2)cs1	31*	0	12	1	-1	91
CCOc1ccc2nc(NC(=O)c3ccc(C)o3)sc2c1	49*	6	-2	6	-3	7
CCOC(=O)C1(C)CCCCCN1C(=O)c1snnc1C (stereo not drawn)	6	/	/	1	-1	/
COc1ccc(C(C)(O)c2nc(-c3cccs3)cs2)cc1 (stereo not drawn)	0	/	/	-2	-4	/
O=C1CSC(=S)N1/N=C/c1cccnc1	57*	1	-3	-4	-1	1
Cc1ccc(C)c(N)c1	2	1	5	-1	-4	4
C/C(=C\c1cccs1)C(=O)c1c(C)cc(C)[nH]c1=O	53*	-1	-19	2	-3	0
Cc1ccc(S(=O)(=O)Oc2ccc(/C=N/N=C3/NC(=O)C(CC(=O)O)S3)cc2)cc1 (stereo not drawn)	22	/	/	1	-6	/
COc1ccc(NS(=O)(=O)c2cccc(C(=O)NN=Cc3cc(Br)c(O)c(Br)c3)c2)cc1	41*	-2	-24	0	2	3
CCc1cc(C(=O)Nc2cc(S(=O)(=O)N3CCOCC3)ccc2N2CCN(CC)CC2)sc1C	-6	/	/	-4	-3	/
CCc1cccc(NC(=O)COC(=O)c2c(C)nn(-c3ccccc3)c2C)c1	-10	/	/	-2	-1	/
CCCCn1c(=O)[nH]c2nc3cc(N)ccc3nc2c1=O	1	33*	9	-10	3	-5
CCCCn1c(N)c(N(Cc2ccccc2OC)C(=O)C(C)Oc2cccc(Cl)c2)c(=O)[nH]c1=O (stereo not drawn)	1	/	/	0	-2	/
CC1(C)CC(=O)C(C=Nc2ccc3c(c2)OCO3)=C(O)C1	54*	-1	-6	1	-2	-7
Cc1cc(/C=N/NC(=O)c2ccc(O)cc2)c(C)n1CC(C)C	47*	-1	6	4	-1	1
CN(C(=O)CSc1nc(-c2cccs2)nc2ccccc12)C1CCS(=O)(=O)C1 (stereo not drawn)	6	-2	-4	3	-2	4
C=CCc1ccccc1OCC(=O)NNC(=S)NCc1ccccc1	-3	1	1	2	-3	-7
CS(=O)(=O)c1nc(-c2cccs2)cc(C(F)(F)F)n1	/	4	-6	/	/	100
COC(=O)c1cnc(Nc2nc(C(N)Cc3ccccc3)cs2)nc1C(F)(F)F (stereo not drawn)	9	/	/	-1	-4	/
Cc1ccc(Cl)c2c(N=Nc3ccccc3)c(O)[nH]c12	11	11*	/	3	-2	1
O=C(NCCc1cn2ccsc2n1)C1CCCCC1	6	0	4	-2	-4	-2
Cn1c(=O)c2cc(NC(=S)NC3CCCCC3)ccc2n1C/C=C/c1ccccc1	10	/	/	9	?	/
SMILES	GDH-TPI inh	Mtb UGM inh	Rv3671c protease	Mtb FBA inh	FadD28 FP inh	Mtb betalactam
CC1CCN(C(=O)CSc2nc(N)c3c4c(sc3n2)CN(C)CC4)CC1	11	/	/	31*	-2	/
COc1ccc(NC(=O)CCC(=O)Nc2nnc(CC(C)C)s2)cc1Cl	-15	0	7	-3	-2	53
O=C(N/N=C/c1ccc(N2CCOCC2)s1)c1ccc(O)cc1	34*	/	/	1	0	/
N#Cc1c(N)n(-c2ccccc2N)c2nc3ccccc3nc12	14	-3	-50	0	0	-5
N#CC(C#N)=CNc1cccnc1	43*	1	-3	5	-1	-8
CCOc1ccccc1-n1cnc2cc(C(=O)NCc3ccco3)ccc21	-10	2	2	7	-4	52
COc1cc(-c2nc3ccc(N4CCN(C)CC4)cc3[nH]2)cc(OC)c1OC	11	-1	6	+	-2	6
CCc1noc(C)c1C(=O)N1CCCSC1=Nc1ccccc1Cl	2	-2	8	8	-2	-8
COc1ccc(-c2cc(C(=O)O)c3ccccc3n2)c(OC)c1	12	0	-8	7	-4	-13
CCOc1ccc2noc3c2c1C(=O)c1ccccc1-3	-2	21*	-8	-6	1	5
CCC1CCCCN1S(=O)(=O)c1ccc(C(=O)Nc2nnc(-c3cccs3)o2)cc1 (stereo not drawn)	68*	4	-7	2	1	2
COc1ccc(C(CC(=O)c2ccc(C)cc2)C(C#N)C#N)cc1OC (stereo not drawn)	-7	-1	-11	-2	-1	7
Cc1ccc(NC(=O)CCCn2c(=S)[nH]c3ccsc3c2=O)cc1C	8	2	-10	0	-3	-7
CN1OC[C@@H]2CN(C(=S)NCCc3ccccc3)[C@H](c3ccc(N4CCCCC4)cc3)C[C@@H]21	/	/	/	4	-1	/
Cc1nc(-c2ccc(C(=O)Nc3cccc(Br)c3)cc2)cs1	7	-1	-37	-4	-2	-2
O=c1c2c(nc3cc(-c4ccc(Br)cc4)[nH]n13)CCCC2	3	-3	-10	5	-1	2
CN(C)c1ccc(/C=N/NC(=O)CNC(=O)/C=C/c2ccco2)cc1	40*	2	9	6	-2	-2
N#Cc1c(N)n(-c2cccc(C(=O)O)c2)c2nc3ccccc3nc12	43*	2	-14	+	1	2
Cc1ccc(C(=O)N2CCN(c3cccc(Cl)c3)CC2)cc1C	31*	-2	-4	3	-3	-1
CCc1cccc2c(C(=O)COC(=O)c3ccccc3)c[nH]c12	3	0	-7	-4	18*	-4
COCCn1cc(C(=O)N2CCC(C)CC2)c2c3ccccc3n(C)c2c1=O	-3	1	-4	43*	-3	0
COc1cc(NS(=O)(=O)c2ccc(N/C=C(\C#N)c3nc4cc(Cl)ccc4o3)cc2)nc(OC)n1	53*	4	-10	5	-11	10
Cc1cc(OCc2cc(C(=O)NC3CCC3)no2)cc(C)c1Cl	3	-4	5	46*	1	13
O=C1NN(c2ccc(F)c(Cl)c2)C(=O)/C1=C\c1cccc(OC(=O)c2cccs2)c1	3	-1	7	-2	26*	99
CSc1ccc(/C=N/n2c(C)cc(C)cc2=O)cc1	33*	0	-1	0	-2	3
